High-throughput results: PubChem BioAssay, National Center for Advancing Translational Sciences (NCATS)
AmpC inh detg – qHTS Inhibitors of AmpC Beta-Lactamase (assay with detergent); AmpC hydrolysis of nitrocefin, absorbance 480 nm, 0.01% Triton; Potency, µM (series often up to 114 µM), for the others: at the top dose activity change, negative = inhibition, actives largely listed as inhibitors; 370,000 compounds, 0.041% hits; AID 485294, 2010;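 further: 0% = no-compound wells and -100% = no-enzyme wells; nearly all actives have a fitted effect of over 25% in size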
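AmpC (5.3 nM in the dispensed reagent) in 20 mM phosphate pH 7.0 with 0.01% (detergent screen) or 0.0001% Triton X-100 was preincubated with compounds for 15 min at room temperature. Nitrocefin was then added from an 800 uM solution, and hydrolysis was followed at 480 nm.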
AMA1-RON2 inh – qHTS for Inhibitors of AMA1-RON; Towards Development of Antimalarial Drug Lead: Primary Screen; Plasmodium falciparum AMA1 (3D7) - RON2 peptide interaction; AlphaScreen AMA1-biotinylated RON2 peptide binding; Potency, µM (highest dose often 58.2 µM), inactives show at the highest dose activity change, negative = inhibition, actives largely listed as inhibitors; 360,000 compounds, 0.2% hits;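 further: 0% = vehicle wells and -100% = peptide control; nearly all actives have a fitted effect of over 45% in size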
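AMA1 (3D7) with his tag at 25 nM final met compounds first, then biotinylated RON2 peptide at 25 nM; detection used donor plus acceptor beads, 10 µg/mL apiece, read by AlphaScreen after 30 min at room temperature.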
LmPK inh – qHTS Assay for Inhibitors of Leishmania Mexicana Pyruvate Kinase (LmPK); Potency, µM (highest dose often 57.5 µM), for the others: at the highest dose activity change, negative = inhibition, hits mostly inhibitors; Q27686; purified LmPK, Kinase-Glo ATP luminescence, 1 h; 290,000 compounds, 0.37% hits
Target sequence (Q27686 whole entry, looked up): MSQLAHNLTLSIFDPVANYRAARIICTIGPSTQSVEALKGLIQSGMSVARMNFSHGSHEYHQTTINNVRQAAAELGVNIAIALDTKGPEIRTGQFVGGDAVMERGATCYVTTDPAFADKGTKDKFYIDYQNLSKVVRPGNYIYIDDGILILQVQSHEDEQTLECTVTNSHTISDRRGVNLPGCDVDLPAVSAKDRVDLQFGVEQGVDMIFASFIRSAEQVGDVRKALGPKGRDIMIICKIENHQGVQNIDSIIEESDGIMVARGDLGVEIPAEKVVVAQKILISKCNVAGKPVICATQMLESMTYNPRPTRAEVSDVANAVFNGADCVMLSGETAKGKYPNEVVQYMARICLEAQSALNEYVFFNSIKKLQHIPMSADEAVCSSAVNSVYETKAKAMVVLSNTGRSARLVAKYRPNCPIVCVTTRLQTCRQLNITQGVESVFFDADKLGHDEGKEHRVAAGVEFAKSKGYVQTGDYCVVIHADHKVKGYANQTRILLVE
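Pyruvate kinase activity monitored as ATP production (luciferase luminescence). Conditions: 0.1 nM enzyme, 0.5 mM PEP, 0.1 mM ADP, 1 h, RT; normalized against uninhibited and no-enzyme wells.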
AmpC inh no detg – qHTS Inhibitors of AmpC Beta-Lactamase (assay without detergent); AmpC nitrocefin hydrolysis, absorbance 480 nm, 0.0001% Triton; Potency, µM (titrated, usually from 57.1 µM), without a hit: at the top dose activity change, negative = inhibition, hits mostly inhibitors; 330,000 compounds, 0.52% hits; AID 485341, 2010;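 further: plate controls were no compound for no effect and no enzyme for full effect; nearly all actives have a fitted effect of over 20% in size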
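20 mM phosphate pH 7.0 + 0.01% (detergent screen) or 0.0001% Triton X-100; 5.3 nM AmpC reagent; cpd preinc 15 min RT; nitrocefin (800 uM stock) to start; A480 q20 s × 4 min; Activity was normalised to no-enzyme and no-compound control wells.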
FBPA Giardia inh – qHTS Assay for Inhibitors of Fructose-1,6-bisphosphate Aldolase from Giardia Lamblia; A8B2U2; 290,000 compounds, 0.71% hits; Potency, µM (highest dose often 59.6 µM), for the others: top-dose activity, negative = inhibition, most hits filed as inhibitors; AID 2451, 2010; purified Giardia FBPA; further: nearly all actives have a fitted effect of over 55% in size
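Giardia FBPA (40 nM reagent) was preincubated 10 min at RT with compound (up to 57.5 uM final), then substrate plus GAPDH/TPI/NAD/arsenate coupling system with diaphorase/resazurin was added; resorufin fluorescence (525/598 nm) was read after 20 min.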
Numbers without * were called inactive; u = inconclusive; x = no result given; [ ] = remark or other dose. Shown are actives, neighbours in structure and some others; about 1.3% of the full set was active somewhere. The call rests on the fitted dose curve; in most records, active means well fitted curve in the direction sought with a large enough effect; inconclusive means small, poorly fitted or top-dose-only effect, or another doubt; inactive means no such curve, though single readings can be large; an effect the other way counts as inactive or inconclusive. Unless noted, on the % scale 0 is the no-effect control and ±100 the full control effect; potency means the concentration at half of the fitted maximal effect.

SMILES | AmpC inh detg | AMA1-RON2 inh | LmPK inh | AmpC inh no detg | FBPA Giardia inh
CCc1ccc(S(=O)(=O)/N=C2\C=C(Nc3ccc(C(=O)O)cc3)C(=O)c3ccccc32)cc1 | -12.8% | u | -6.8% | -32.5% | 0.447µM*
Cc1cccc(NC(=O)c2cnc3sccn3c2=O)c1 | 4.1% | -0.2% | -12.7% | -21.8% | -4.7%
O=CC(Br)P(=O)(N1CCOCC1)N1CCOCC1 (configuration not stated) | 56.2µM* | -2.8% | 0.9% | -49.9% | 0.0%
COc1cc(/C=C/c2sc3ccccc3[n+]2CCCS(=O)(=O)[O-])ccc1O | 8.0% | u | 15.8µM* | -19.7% | u
CCCC(=O)Nc1nc2c(s1)COc1ccccc1-2 | -6.5% | -1.7% | -5.9% | -22.1% | -5.9%
COC(=O)c1ccncc1N | 3.4% | 7.6% | -1.5% | 1.9%[2.29 µM] | 5.5%
COCCCNC(=O)c1ccc2nc([C@@H]3O[C@H](CO)[C@H](O)[C@H](O)[C@H]3O)[nH]c2c1 | x | 25.1% | x | x | x
CC(C)(C)c1ccc(OCc2ccc(C(=O)N/N=C/c3ccc(O)c(O)c3)cc2)cc1 | -0.7% | 11.7% | 1.9% | 14.1µM* | -20.9%
CCC1CC=CC2C1C(=O)N(Cc1ccccc1)C2c1ccc2ccccc2c1 (configuration not stated) | x | x | x | x | -4.3%
CN(C)c1ccc(C=C2C=C(c3ccccc3)OC2=O)cc1 | x | 8.91µM* | x | x | x
O=c1cc(-c2ccccc2)oc2c(O)c(O)ccc12 | x | x | x | x | 7.92µM*
COc1ccc(CCNC(=O)c2cc3sc(Cl)cc3n2C)cc1OC | u | -21.7% | 7.0% | 50.1µM* | -15.2%
CC(C)Nc1ccc(Nc2ccnc3cc4ccccc4cc23)cc1 | 10.5% | 7.94µM* | -3.3% | -45.2% | -11.6%
c1ccc(-c2nc3cc4ccccc4cc3[nH]2)nc1 | 2.8% | 29.6% | 15.8µM* | -36.0% | -21.4%
S=c1[nH]c(-c2ccccc2)cn1/N=C/c1cccc2ccccc12 | -1.3% | 47.5% | -4.9% | 2.51µM* | -0.8%
COc1ccc(N2CCN(c3oc(COc4ccc(Cl)cc4Cl)nc3C#N)CC2)cc1 | u | 25.1µM* | 3.2% | -18.9% | 1.0%
Cc1ccc2nc(Cl)c3cc(C(=O)NC4CCC(C)CC4)sc3c2c1 (configuration not stated) | -8.8% | x | x | x | x
COc1ncc2nc(-c3ccccc3)c(=O)n(C[C@H]3CCCO3)c2n1 | x | x | x | x | -5.5%
Cc1ccc(NC2=C/C(=N/S(=O)(=O)c3cccs3)c3ccccc3C2=O)cc1 | -5.3% | -14.9% | -7.8% | -30.0% | u
CCOc1ccccc1NC(=O)c1cc(CC(C)C)oc1C | 4.1% | 6.7% | -6.4% | 0.316µM* | -0.6%
CC[n+]1ccc(/C=C/c2ccc(N(C)C)cc2)c2ccccc21 | -8.5% | 28.2µM* | 15.8µM* | 21.6% | -13.8%
O=c1cc(-c2ccccc2O)oc2ccc3ccccc3c12 | x | x | x | x | 9.1%
Cc1ccc2oc(C(=O)Nc3c(C(=O)c4ccc(C)c(F)c4)oc4ccccc34)cc(=O)c2c1 | 1.9% | x | x | x | x
Cc1cc(SCC(=O)NC2(C#N)CCCCC2)nc2c(C)cccc12 | -14.6% | 4.5% | x | 31.6µM* | x
COC(=O)c1ccccc1NC(=O)COC(=O)c1ccccc1N=Nc1ccc(N(C)C)cc1 | -16.1% | u | -4.9% | -35.3% | 1.1%
SMILES | AmpC inh detg | AMA1-RON2 inh | LmPK inh | AmpC inh no detg | FBPA Giardia inh
C=Cn1cc(CNC[C@H]2O[C@@H](n3ccc(N)nc3=O)[C@H](O)[C@@H]2O)c(C)n1 | x | -0.6% | x | x | x
Cc1nn(CCc2n[nH]c(=S)n2C2CCCCC2)c(C)c1Br | -11.3% | 45.3% | 7.94µM* | -22.5% | 0.6%
Cc1ccc(C)c2[nH]c(=O)c(CCNC(=O)c3ccc(S(=O)(=O)N4CCOCC4)cc3)cc12 | 9.6% | 0.0% | -10.7% | 220.6% | -2.1%
NS(=O)(=O)c1cccc(NC(=O)CSc2nc3ccccc3c(=O)n2CCCN2CCOCC2)c1 | -7.2% | 21.1% | 3.5% | 31.6µM* | 9.0%
COc1cccc(C(=O)NC2=NC(c3ccccc3F)CC(=O)N2)c1 (configuration not stated) | 0.4% | x | x | x | x
CCCCOc1ccc(C(=O)NCC(=O)NCC2CCCO2)cc1 (configuration not stated) | -10.6% | 12.4% | -1.4% | 1.0% | x
N#CCCN1CCN(S(=O)(=O)c2ccc(S(=O)(=O)NCc3ccccc3)cc2)CC1 | u | -0.7% | 1.7% | 10µM* | 0.5%
COc1ccc(CCC(=O)NCCc2csc(-c3ccc(C(F)(F)F)cc3)n2)cc1 | 6.1% | x | x | x | x
c1ccc(-c2cn3c4c(sc3n2)CCCC4)cc1 | 0.2% | 19.0% | 14.1µM* | -37.9% | -19.4%
NC(=O)C1(N2CCCCC2)CCN(Cc2nc3ccccc3c(=O)[nH]2)CC1 | 3.7% | 17.3% | 1.3% | 0.316µM* | -1.0%
O=C(O)c1cscc1-c1cccc2ccccc12 | x | 7.9% | x | x | x
O=C1N=c2ccccc2=C1c1sc(NS(=O)(=O)Cc2ccccc2)nc1O | -11.7% | -13.6% | u | 3.55µM* | 10.4%
Oc1ccc(/C=N/n2cc(-c3ccccc3)[nH]c2=S)cc1 | u | 92.1% | -9.4% | 31.6µM* | 3.7%
CC(C)(C)NC[C@H](O)c1ccc(O)c(CO)c1 | x | x | x | x | 3.1%
OCCC1CN(Cc2c(O)ccc3ccccc23)CCN1CCc1ccccc1 (configuration not stated) | 8.6% | -20.8% | 7.3% | 74.7% | 19.9µM*
Cc1cnc(C(=O)Nc2ccccc2F)cn1 | -9.3% | 17.8% | 17.8µM* | 0.0% | 6.7%
COc1ccc(NC(=O)C2=C(C)Nc3nc(SCc4ccccc4)nn3C2c2cc(OC)ccc2OC)cc1 (configuration not stated) | 4.2% | x | x | x | x
Cc1ccc(NC(=O)NNC(=O)c2cc3ccccc3cc2O)cc1 | -1.5% | 67.5% | -5.1% | 10µM* | 13.6%
O=C(Cn1cc(/C=N/NC(=O)c2ccccc2Br)c2ccccc21)Nc1ccc(F)cc1 | -8.6% | 1.2% | 4.1% | 14.1µM* | -0.5%
Cc1cc(C)nc(SSc2nc(C)cc(C)n2)n1 | 79.4µM* | 13.3% | 24.6% | u | 0.9%
O=C(NCCc1ccccc1)c1nccc2ccccc12 | -14.1% | 8.6% | x | -4.6% | x
COc1ccccc1S(=O)(=O)N(C)C[C@@H]1OCc2cnnn2CCCC(=O)N([C@@H](C)CO)C[C@@H]1C | x | 13.9% | x | x | x
CCCCN(C=O)c1c(CC)nc2ccc(C(=O)N(C)Cc3ccco3)cn12 | x | -4.5% | x | x | x
